# About 2,500 (1.9%) of roughly 130,000 compounds were called active. The list comes from a sample in which actives are over-represented; it also holds similar structures and randomly drawn compounds. Values without a mark were called inactive.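 Rule for the calls: active = signal ratio slope over the read window, or its plate-corrected B-score, at least 3 SD from the plate mean, either direction; inactive = the rest.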
# Molecular target: ATP-sensitive inward rectifier potassium channel 1 (Homo sapiens) (UniProt P48048)
# Sequence (P48048 whole entry, looked up): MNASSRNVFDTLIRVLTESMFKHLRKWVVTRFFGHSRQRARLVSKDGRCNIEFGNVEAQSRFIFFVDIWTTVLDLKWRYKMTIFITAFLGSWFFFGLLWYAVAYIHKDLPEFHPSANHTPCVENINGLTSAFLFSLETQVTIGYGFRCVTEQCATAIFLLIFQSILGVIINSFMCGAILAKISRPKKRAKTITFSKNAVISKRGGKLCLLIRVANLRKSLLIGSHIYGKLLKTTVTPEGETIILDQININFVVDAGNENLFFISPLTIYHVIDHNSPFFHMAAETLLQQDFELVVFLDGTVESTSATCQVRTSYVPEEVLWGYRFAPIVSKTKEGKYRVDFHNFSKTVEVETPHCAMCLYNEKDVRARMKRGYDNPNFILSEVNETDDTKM
# Experiment: ROMK potassium channel modulators, primary screen, cell-based, thallium flux, MLSMR library (AID 1918);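 note: B-score of the F/F0 ratio slope over 7 to 12 s after thallium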
# Settings: Tet-inducible ROMK, thallium flux fluorescence; at 10 µM; actives lie on both sides
row,Structure (SMILES),B-score
1,O=c1[nH]c(=O)n(-c2ccccc2)c(O)c1C=NC12CN3CN(CN(C3)C1)C2,0.583
2,O=C(Cn1c(=O)n(CC2CS2)c2ccccc21)N1CCCCC1 (stereo not given),1.36
3,CN(C)/C=C(\C=[N+](C)C)c1[nH]ncc1[N+](=O)[O-],0.157
4,Cc1nc2ccccn2c1P(=S)(N1CCCCC1)N1CCCCC1,-3.59 (active)
5,Cc1cc(C=C2C(=O)NC(=O)NC2=O)c(C)n1-c1ccncc1,-3.19 (active)
6,CC1=C(C(=O)Nc2ccccc2)S(=O)(=O)CCO1,0.94
7,CCCCCCCCCCCCn1ccc(=N)cc1,-10.9 (active)
8,CCN1CCN(c2ccc([N+](=O)[O-])cc2C#N)CC1,-0.443
9,N=c1ccccn1Cc1ccccc1,2.77 (active)
10,CC(C)CN1CCN(Cc2ccccc2C(F)(F)F)CC1CCO (stereo not given),-0.0138
11,O=C(Nc1cccc2ccccc12)N1CCC2(CC1)OCCO2,-0.682
12,Cc1ccccc1N1C(=O)NC(=O)/C(=C\c2cc(C)n(C)c2C)C1=O,0.936
13,CC(C)c1ccc(-n2c(O)c(/C=N/N3CCOCC3)c(=O)[nH]c2=S)cc1,0.913
14,COc1ccccc1N=Nc1c(O)[nH]c(=S)[nH]c1=O,-2.66 (active)
15,OC1/C(=C/c2ccc(C(F)(F)F)cc2)N2CCC1CC2 (stereo not given),-1.88
16,O=c1[nH]c(=O)n(CCc2ccccc2)c(O)c1/C=N/N1CCOCC1,0.152
17,Cc1ccc(-c2cc(C(=O)N3CCC4(CC3)OCCO4)no2)cc1,1.11
18,CC(Cc1cccs1)NCc1ccc(Cl)cc1 (stereo not given),0.0543
19,CNC(=O)O/N=C(\N)Cc1csc2ccccc12,0.164
20,COc1ccc(NC(=O)N2CCC3(CC2)OCCO3)c(OC)c1,-0.624
21,CC(C)Oc1cccc(C(=O)C2CCCN(C3CCOCC3)C2)c1 (stereo not given),0.0502
22,COC(=O)N1C(c2ccccc2)C1c1ccccc1 (stereo not given),0.0342
23,CSc1nc2ccc(C)cc2c(=O)n1-c1cccnc1,-0.218
24,Clc1ccc2nc3c(c(-c4ccccc4)c2c1)CNCC3,-3.67 (active)
25,Cc1cc(/C=C2/C(=O)NC(=O)N(Cc3ccco3)C2=O)c(C)n1-c1ccc(C(=O)O)cc1,0.104
26,CCOCCc1c(O)[nH]c(=S)[nH]c1=O,-0.807
27,O=C1N=c2ccccc2=C/C1=C\c1c(O)[nH]c(=S)[nH]c1=O,0.454
28,CC1=C2C(=O)C3C(CC=C4CC(OC5OC(O)C(O)C(O)C5CO)CCC43C)C2CCC12OC1CC(C)CNC1C2C (stereo not given),-0.573
29,O=C(COC(=O)Cc1ccccc1)Nc1ccc(F)cc1,-0.767
30,CCCOC(=O)C1C2c3ccccc3C(c3ccccc32)C1C(=O)O (stereo not given),0.827

# Reference: PubChem BioAssay AID1918 (Vanderbilt High Throughput Screening Facility, 2009)
